High-throughput results: PubChem, National Center for Advancing Translational Sciences (NCATS)
The list is not random: actives were taken first. Their share in the collection is about 0.77%.
Tb PYK inh = T. brucei pyruvate kinase inhibition | AID 624173 | Q57TT1 | 410,000 compounds, 0.12% hits | Potency, µM (titrated, usually from 76.8 µM), for inactives: at the top dose activity, negative = inhibition, usual class: inhibitors | TbPYK enzyme, Kinase-Glo Plus ATP luminescence, 45 min; further: potency means the concentration at half of the fitted maximal effect; on the % scale 0 is the no-effect control and ±100 the full control effect; nearly all actives have a fitted effect of over 50% in size
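Quantitative HTS: titrated library compounds versus trypanosomal pyruvate kinase in TEA buffer (pH 7.2) containing KCl, MgCl2, BSA and Tween-20. Reactions were initiated with ADP, 130 uM final. Kinase-Glo Plus luminescence was read after 45 min at RT.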
LmPK inhibitor = blocks Leishmania mexicana pyruvate kinase activity | Potency, µM (highest dose often 57.5 µM), without a hit: at the highest dose activity change, negative = inhibition, hits mostly inhibitors | purified LmPK, Kinase-Glo ATP luminescence, 1 h | 290,000 compounds, 0.37% hits; further: potency means the concentration at half of the fitted maximal effect; on the % scale 0 is the no-effect control and ±100 the full control effect
Target sequence (Q27686 whole entry, looked up): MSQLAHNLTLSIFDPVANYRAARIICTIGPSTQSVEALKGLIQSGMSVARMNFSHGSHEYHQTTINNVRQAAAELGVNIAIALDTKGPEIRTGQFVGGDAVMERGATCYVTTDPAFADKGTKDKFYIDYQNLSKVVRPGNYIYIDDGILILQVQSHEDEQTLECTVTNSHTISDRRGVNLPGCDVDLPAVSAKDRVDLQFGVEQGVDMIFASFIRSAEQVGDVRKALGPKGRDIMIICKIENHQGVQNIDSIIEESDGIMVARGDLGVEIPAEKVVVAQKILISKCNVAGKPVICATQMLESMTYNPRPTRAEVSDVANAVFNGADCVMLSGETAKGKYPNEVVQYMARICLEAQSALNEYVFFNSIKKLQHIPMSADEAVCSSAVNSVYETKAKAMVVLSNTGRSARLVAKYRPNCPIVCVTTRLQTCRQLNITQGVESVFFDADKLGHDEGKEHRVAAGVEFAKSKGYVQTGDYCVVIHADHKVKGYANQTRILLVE
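Purified LmPK (0.1 nM) with 0.5 mM PEP and 0.1 mM ADP in imidazole buffer pH 7.2 with MgCl2/KCl, 1 h at room temperature. ATP formed was read by luciferase luminescence and normalized to no-enzyme and uninhibited controls.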
NS1 function inh = inhibitors of influenza NS1 protein function. AID 2326. 270,000 compounds, 0.4% hits. Potency, µM (highest dose often 46.1 µM), without a hit: at the top dose activity, positive = more growth; calls by dose curve; further: potency means the concentration at half of the fitted maximal effect; actives are rising curves; nearly all actives have a fitted effect of over 50% in size
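S. cerevisiae expressing influenza A NS1, grown in glucose, washed, then diluted 1:100 into pH 6.0 -URA galactose medium with 23 nl compound. Growth recovery read as OD600; NS1-free strain serves as control.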
RE007 growth inh = less growth of the S. pombe RE007 Vpr strain; 360,000 compounds, 0.21% hits; Potency, µM (series often up to 92.2 µM), without a hit: at the top dose activity change, negative = less growth, actives largely listed as inhibitors; S. pombe RE007 Vpr strain, BacTiter-Glo ATP luminescence, 24 h; AID 651644; active means well fitted falling curve with a large enough effect; inconclusive means small, poorly fitted or top-dose-only effect; inactive means no such curve, though single readings can be large or run the other way; further: potency means the concentration at half of the fitted maximal effect; on the % scale 0 is the no-effect control and ±100 the full control effect; nearly all actives have a fitted effect of over 50% in size
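Fission yeast strain RE007, carrying one chromosomally integrated HIV-1 vpr copy, was seeded at OD 0.01 in PMG+AL medium with 23 nL pinned compound. After 24 h at 30 °C and 99% humidity, viability was read by BacTiter-Glo luminescence.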
Flu NS1 inh = influenza NS1 function inhibition validation. influenza NS1 function cell assay, 15-point titration. shares compounds with NS1 function inh. 1,400 tested, under 10 active. AID 492980. activity change, negative = inhibition, % at 32.9 µM; calls by dose curve; further: 0% is about no effect
PR8 titer = influenza NS1 inhibitors: inhibition of influenza A/PR/8/34 replication; shares compounds with NS1 function inh; virus titer (log TCID50), log10 TCID50 at 5 µM; 95 compounds, 30% hits; MDCK infected influenza A/PR/8/34, virus titer TCID50; active compounds read low; call rule not given here
Numbers without * were called inactive; u = inconclusive; x = no result shown; [ ] = another dose, or the depositor's remark. Unless noted, the call rests on the fitted dose curve; in most records, active means well fitted curve in the direction sought with a large enough effect; inconclusive means small, poorly fitted or top-dose-only effect, or another doubt; inactive means no such curve, though single readings can be large; an effect the other way counts as inactive or inconclusive.

SMILES	Tb PYK inh	LmPK inhibitor	NS1 function inh	RE007 growth inh	Flu NS1 inh	others
COc1ccc(NS(=O)(=O)c2ccc(N3CCCC3)c(NC(=S)Nc3ccc(SC(F)F)cc3)c2)cc1	-18%	-1%	8.9µM*	-3%	u
Cc1ccc(-n2c3c(cc(C(=O)NCc4ccco4)c2=O)C(=O)CC(C)(C)C3)cc1	-1%	2%	1.1µM*	0%	-8
COc1cccc(NC(=O)C(Sc2nnc(Nc3ccccc3C)s2)c2ccccc2)c1 (stereo unspecified)	-6%	4%	5µM*	1%	-2
CCC(CO)NC(=O)[C@@H]1C=C2c3cccc4[nH]cc(c34)C[C@H]2N(C)C1 (stereo partly specified)	x	x	35µM*	x	4
COc1ccccc1/C=C/CN1CCC(n2nccc2NC(=O)CCc2ccccc2)CC1	4%	5%	-2%	-7%	x
Cc1ccc(C)n1NC(=O)c1ccc(O)cc1	-16%	6%	11µM*	-15%	18
C/C(=N/NC(=O)Cc1cc(=O)[nH][nH]1)c1ccc([N+](=O)[O-])cc1	-8%	3%	13µM*	-4%	u
N#Cc1nc(-c2ccco2)oc1NCCCN1CCOCC1	u	6%	2.5µM*	2%	20
Cc1ccccc1-n1c(=O)cc(NCc2ccc3c(c2)OCO3)[nH]c1=O	2%	7%	u	7%	10
COc1cccc(N2CCN(C(=O)CN3CCSc4ccccc43)CC2)c1	0%	x	x	x	x
O=C(/C=C/Nc1ccc(F)cc1)c1cccs1	-14%	x	x	-21%	x
Nc1ccc(S(N)(=O)=O)cc1N	-9%	9%	4.5µM*	-2%	19
CCc1[nH]c(=S)c(C#N)c(-c2ccccc2)c1C(=O)OC	u	-6%	10µM*	18%	9
O=C(Nc1nc(-c2ccccc2)cs1)c1ccc(S(=O)(=O)N2CCc3ccccc32)cc1	0%	3%	5µM*	-6%	u
COc1ccc(C(=O)Nc2ncccc2C)cc1S(=O)(=O)N1CCCc2ccccc21	u	x	x	-18%	x
COc1ccc(/C=N/NC(=O)c2cc(-c3ccc(C)cc3C)nc3ccccc23)cc1COC(C)=O	10%	5%	10µM*	-15%	6
CCCNc1nc(NCc2ccccc2OC)c2cnn(C)c2n1	6%	x	x	x	x
COc1ccccc1Nc1nn2c(=O)c3ccc(C(=O)N4CCC(C)CC4)cc3nc2s1	3%	8%	u	0%	u
COc1ccc(CN2CCN(S(=O)(=O)c3ccc(NC(C)=O)cc3)CC2)cc1	4%	-4%	u	8%	3
CCN(CC)c1ccc(/C=C2\CCC(/C=C(/C#N)C(=O)Nc3ccccc3F)=C2N2CCOCC2)cc1	-10%	x	x	-10%	x
COc1ccc(NC(=O)CSc2oc(-c3ccco3)nc2S(=O)(=O)c2ccc(Br)cc2)c(OC)c1	2%	x	x	x	x
O=C(O)c1cccc2c1C(=O)c1cc([N+](=O)[O-])cc([N+](=O)[O-])c1-2	-9%	x	x	-9%	x
CCN(CC)c1ccc(/C=N/n2c(-c3ccccc3Br)n[nH]c2=S)cc1	-13%	-17%	7%	10%	x
N[C@H]1[C@@H](C(=O)O)[C@H]2C=C[C@H]1C2	x	x	-12%	x	x
COc1ccc(S(=O)(=O)n2nc(OC(=O)c3c(-c4ccccc4Cl)noc3C)cc2N)cc1	-50%	1%	10µM*	-3%	-1
SMILES	Tb PYK inh	LmPK inhibitor	NS1 function inh	RE007 growth inh	Flu NS1 inh	others
CCOc1ccc(/C(O)=C2/C(=O)C(=O)N(c3ncccn3)C2c2ccccc2)cc1 (stereo unspecified)	0%	-1%	2µM*	6%	-12
C=CCn1c(SCC(=O)N(CC)CC)nc(O)cc1=O	0%	-1%	2.5µM*	13%	1
COc1cc(C(C(=O)NC2CCCCC2)N(C(=O)Cc2c[nH]c3ccccc23)c2ccc(C)cc2)cc(OC)c1OC (stereo unspecified)	-17%	3%	11µM*	-2%	14
COc1cc(/C=C2/C(=O)NC(=O)N(c3ccccc3)C2=O)ccc1O	u	-1%	u	7%	34
CCCCNS(=O)(=O)c1ccc(C)c(-c2nnc3c4ccccc4c(C)nn23)c1	-3%	x	x	x	x
COc1ccc(-c2cc(C(=O)Nc3ccccc3O)c3ccccc3n2)cc1OC	1%	-3%	16%	-3%	x
CCC1CCCCN1CCCNC(=O)CN1C(=O)CSc2ccc(S(=O)(=O)N3CCC(C)CC3)cc21 (stereo unspecified)	2%	2%	1.8µM*	-8%	-5
OCCN(CO)CO	x	x	-4%	x	x
COc1ccccc1-n1c(SCC(=O)N2CCOCC2)nc(O)c(Cc2ccccc2)c1=O	-2%	-10%	u	15%	13
COc1ccc(CCNC(=O)C2CC(=O)N(C3CCCCC3)C2)cc1OC (stereo unspecified)	11%	4%	-4%	-1%	x
COc1cccc(-n2c(SCc3cc(=O)oc4cc(O)c(O)cc34)nc3ccccc3c2=O)c1	-6%	1%	u	40%	-15
COc1ccccc1NC(=O)C/C(N)=N/O	-3%	3%	13µM*	-12%	17
O=C(c1ncn(Cc2ccccc2)c1C(=O)N1CCc2ccccc2C1)N1CCc2ccccc2C1	1%	x	x	-16%	x
